Measurements published in PubChem BioAssay (Tox21).
Where “and” joins values, the source holds several entries; their conditions need not be identical. Equal values may be shown once. Results filed as inconclusive are left out. A call without a number means that no potency is given here. A structure can be active in one record and inactive in another. Calls of active or inactive are those of the source. Calls come from the whole dose curve; as a rule, active = well fitted curve in the direction sought with a large enough effect in the repeat runs; inconclusive = weak or mixed curves; inactive = no such curve, though single readings can be large; an effect the other way counts as inactive or inconclusive.

Columns and labels:
[1] = A CellTox Green Cytotoxicity Assay to monitor cytotoxicity in HEK293 cells - 40 hour (AID 1224871); note: nearly all actives have a fitted effect of over 45% in size; note: potency is the fitted concentration of half-maximal effect
Procedure, shortened: (§1)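 Nonlytic real-time cytotoxicity: HEK293 + CellTox Green reagent plated, 5 h preincubation, pintool compound addition (23 nL in DMSO), 37 C for 40 h, fluorescence measured at successive time points.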

[2] = qHTS RealTime-Glo MT Cell Viability Assay in HEK293 cells - 16 hour (AID 1224872); note: nearly all actives have a fitted effect of over 50% in size; note: potency is the fitted concentration of half-maximal effect
Procedure, shortened: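 Viability tracked continuously by luminescence as live cells reduce a prosubstrate for NanoLuc; HEK293 cells preincubated 5 h, compound-treated at 37 C, and read at 0, 8, 16, 24, 32 and 40 h.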

[3] = qHTS RealTime-Glo MT Cell Viability Assay in HepG2 cells - 8 hour (AID 1224873); note: nearly all actives have a fitted effect of over 55% in size; note: potency is the fitted concentration of half-maximal effect
Procedure, shortened: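 HepG2 cells (600/well) mixed with RealTime-Glo MT reagent, settled 5 h at 37 C/5% CO2 before compound addition. Nonlytic NanoLuc luminescence from viable-cell prosubstrate reduction read repeatedly during 40 h treatment at 37 C.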

[4] = qHTS RealTime-Glo MT Cell Viability Assay in HEK293 cells - 40 hour (AID 1224874); conditions: RealTime-Glo luminescence; max response: stronger effect = lower value; note: nearly all actives have a fitted effect of over 50% in size; note: potency is the fitted concentration of half-maximal effect
Procedure, shortened: (§2)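 Cells were seeded together with NanoLuc luciferase and a prosubstrate that viable cells reduce to a luciferase substrate. After a 5 h incubation at 37 C/5% CO2, compounds were added and luminescence was measured repeatedly during 40 h of treatment.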

[5] = A CellTox Green Cytotoxicity Assay to monitor cytotoxicity in HEK293 cells - 24 hour (AID 1224875); note: series mostly up to about 77 µM; nearly all actives have a fitted effect of over 45% in size
Procedure, shortened: as §1

[6] = A CellTox Green Cytotoxicity Assay to monitor cytotoxicity in HepG2 cells - 16 hour (AID 1224876); note: nearly all actives have a fitted effect of over 45% in size; note: potency is the fitted concentration of half-maximal effect
Procedure, shortened: (§3)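 Read-out is fluorescence of a cyanine dye excluded from live cells that stains DNA of dead HepG2 cells, with signal proportional to cytotoxicity. Plates were read at 0, 8, 16, 24, 32 and 40 h after compound addition.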

[7] = qHTS RealTime-Glo MT Cell Viability Assay in HepG2 cells - 32 hour (AID 1224877); note: nearly all actives have a fitted effect of over 55% in size; note: potency is the fitted concentration of half-maximal effect
Procedure, shortened: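 Viability was tracked continuously by NanoLuc luminescence from prosubstrate reduced by living HepG2 cells, at successive time points over 40 h of compound exposure. Cells with reagent were preincubated 5 h at 37 °C before compound addition.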

[8] = A CellTox Green Cytotoxicity Assay to monitor cytotoxicity in HepG2 cells - 24 hour (AID 1224878); note: nearly all actives have a fitted effect of over 45% in size; note: potency is the fitted concentration of half-maximal effect
Procedure, shortened: as §3

[9] = qHTS RealTime-Glo MT Cell Viability Assay in HEK293 cells - 0 hour (AID 1224880)
Procedure, shortened: as §2

[10] = A CellTox Green Cytotoxicity Assay to monitor cytotoxicity in HepG2 cells - 40 hour (AID 1224879); note: nearly all actives have a fitted effect of over 40% in size; note: potency is the fitted concentration of half-maximal effect
Procedure, shortened: as §3

Row | Structure (SMILES) | Potency [1] | Potency [2] | Potency [3] | max response [4] | Potency [5] | Potency [6] | Potency [7] | Potency [8] | Potency [9] | Potency [10] | Potency [4]
1 | CCn1cc(C(=O)O)c(=O)c2cc(F)c(N3CCNC(C)C3)c(F)c21 (stereo not given) | inactive | inactive | inactive | 14.9% (inactive) | inactive | inactive | inactive | inactive | inactive |  | 
2 | CC(C)(C)c1ccccc1 | inactive | inactive | inactive | 0.372% (inactive) | inactive | inactive | inactive | inactive | inactive | inactive | 
3 | Cc1ccc(-c2cc(C(F)(F)F)nn2-c2ccc(S(N)(=O)=O)cc2)cc1 | 54.7 µM (active) and 54.9 µM (active) and inactive | 38.7 µM (active) and 27.5 µM (active) and inactive | 48.8 µM (active) and 49 µM (active) and inactive |  | inactive | 48.8 µM (active) and 43.6 µM (active) | 49 µM (active) and inactive | 19.4 µM (active) and 49 µM (active) | inactive |  | 21.8 µM (active) and 30.9 µM (active)
4 | C=CC(=O)OCCCCCCCC | inactive | inactive | inactive | 3.71% (inactive) | inactive | inactive | inactive | inactive | inactive | inactive | 
5 | NC(N)=Nc1nc(CSCC/C(N)=N/S(N)(=O)=O)cs1 | inactive | inactive | inactive | -7.2% (inactive) and 0.8% (inactive) | inactive | 4.36 µM (active) and inactive | inactive | 3.89 µM (active) and inactive | inactive | inactive | 
6 | CCCCCCC(O)CCCCCCCCCCC(=O)O (stereo not given) | inactive | inactive | inactive | -19.9% (inactive) and -13.9% (inactive) | inactive | inactive | inactive | inactive | inactive |  | 
7 | Cc1cc(Cc2cc(C)cc(C(C)(C)C)c2O)c(O)c(C(C)(C)C)c1 | 43.9 µM (active) and 43.6 µM (active) | 15.6 µM (active) and 17.4 µM (active) | 38.9 µM (active) |  |  | 39.1 µM (active) and 38.9 µM (active) | 49.2 µM (active) and 49 µM (active) | 43.9 µM (active) and 43.6 µM (active) | inactive | 49.2 µM (active) and 43.6 µM (active) | 8.75 µM (active) and 15.5 µM (active)
8 | Cc1cccc(O)c1C | inactive | inactive | inactive | -0.0816% (inactive) and -5.42% (inactive) | inactive | inactive | inactive | inactive | inactive |  | 
9 | CC(C)(O)CCC(C)(C)O | inactive | inactive | inactive | -3.66% (inactive) |  | inactive | inactive | inactive | inactive | inactive | 
10 | CC[C@]1(O)C[C@@H]2CN(CCc3c([nH]c4ccccc34)[C@@](C(=O)OC)(c3cc4c(cc3OC)N(C)[C@H]3[C@@](O)(C(=O)OC)[C@H](OC(C)=O)[C@]5(CC)C=CCN6CC[C@]43[C@@H]65)C2)C1 | inactive | inactive | inactive |  | inactive | inactive | inactive | inactive | inactive | inactive | 15.1 nM (active) and 5.4 nM (active)
11 | CCN(CC)c1ccc2c(C)cc(=O)oc2c1 | inactive | 39.2 µM (active) | inactive |  | inactive | inactive | inactive | inactive | inactive |  | 39.2 µM (active)
12 | Cc1cccc2n[nH]nc12 | inactive | inactive | inactive | -0.386% (inactive) | inactive | inactive and 38.9 µM (active) | inactive | inactive and 38.9 µM (active) | inactive |  | 
13 | O=C1NCC2(CCN(CCc3ccccc3)CC2)O1 | inactive | inactive | inactive | 2.88% (inactive) | inactive | inactive | inactive | inactive | inactive | inactive | 
14 | O=C(O)Cn1cnnn1 | inactive | inactive | inactive | 0.0865% (inactive) | inactive | inactive | inactive | inactive | inactive |  | 
15 | Nc1nc2ccccc2[nH]1 | inactive | inactive | inactive | 0.0562% (inactive) and 7.05% (inactive) | inactive | inactive | inactive | inactive | inactive | inactive and 216 nM (active) | 
16 | CC(C)(C)NC(=O)[C@@H]1CN(Cc2cccnc2)CCN1C[C@@H](O)C[C@@H](Cc1ccccc1)C(=O)N[C@H]1c2ccccc2C[C@H]1O | inactive | inactive | inactive | 0.0575% (inactive) and 0.362% (inactive) | inactive | inactive | inactive | inactive | inactive |  | 
